Molecules are shown by their SMILES. Out of some 340,000 compounds screened, about 2,500 (0.74%) were called active. The full list was thinned out, with actives kept by preference. A number with no mark means an inactive call.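 How the source made its calls: active means inhibition above about 55% (limit read from the data); inactive means the rest.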

Our source for the inhibition values is PubChem BioAssay AID588413 (Sanford-Burnham Center for Chemical Genomics, 2011).

The assay can be described thus: blockers of Gli reporter signaling – luciferase luminescence, Sufu-KO-LIGHT cells, uHTS, primary screen (AID 588413).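 Further: 0% = DMSO-treated cells and 100% = wells with medium but no cells.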 As to conditions: Sufu-KO-LIGHT fibroblasts, at 5 µM, active compounds read high.
With `Cc1cc(C(=O)NC2CC(C)(C)Cc3c2cnn3-c2ccccc2)n[nH]1` (stereo unspecified), the inhibition was 7.64%.
For `CC(=O)c1cc2c(cc1NC(=O)CN1CCCCCC1)OCO2`, the inhibition was -2.2%.
As to `O=c1c2ccccc2nc2n1C(CSCc1cccc(C(F)(F)F)c1)CS2` (stereo unspecified), the inhibition was 65.9% (active).
In the case of `CC(=O)NCC(=O)N(C)C(C(=O)Nc1ccc2c(c1)OCCO2)c1ccccc1` (stereo unspecified), the inhibition was -14.5%.
On to `CCOC(=O)C(CO)NC(=O)C1(NC(C)=O)CCCC1` (stereo unspecified), for which the inhibition is -2.14%.
Regarding `COc1ccc(NC(=O)/C(N=Nc2cccc(S(=O)(=O)Nc3ccc(SC(F)F)cc3)c2)=C(\C)O)cc1`, the inhibition is -4.13%.
Take `O=C(NNS(=O)(=O)Cc1ccccc1)c1ccc([N+](=O)[O-])cc1`: the inhibition was -11.2%.
With `CCN1/C(=C/C(=S)Nc2ccccc2)Sc2ccccc21` the figure was 67.6% (active).
Consider `N=c1c2c3c(sc2nc2n1CCCCC2)CCCC3`, for which the inhibition is -5.48%.
Regarding `CC(=O)Nc1ccc(Nc2c3ccccc3nc3ccccc23)cc1`, the inhibition was 75% (active).
With `COc1ccc(OC)c(CN2C(=O)CCC2(C)C(=O)NC2CCCCCC2)c1` (stereo unspecified), the inhibition was 23.4%.
Regarding `CNC(=S)NNC(=O)c1cccn(Cc2ccccc2)c1=O`, the inhibition is 13.9%.
Take `CCN(CC)C(CNC(=O)CSc1nnnn1-c1cccc(F)c1)c1ccco1` (stereo unspecified): the inhibition was 10%.
With `CC(=O)c1c(O)cc2n(c1=O)-c1ccc(Cl)cc1C2(C)C` the figure was -0.02%.
The figure for `O=C(O)c1ccc(/C=C2\SC(=S)N(NC(=O)c3ccc(Br)cc3)C2=O)cc1` is 10%; for `Cc1nn(C)c(Cl)c1CN1CCC(n2nccc2NC(=O)C2CCCC2)CC1` it is 61.7% (active); for `CCCn1c2ccccc2c2cnn(CC(=O)NCCCN3CCCCC3CC)c(=O)c21` (stereo unspecified) it is 12.7%.
For the compound `CC(C)N(C(=O)CN1CCN(S(=O)(=O)c2ccc(Br)s2)CC1)C(C)C`, the inhibition was -1.96%.
For `COCCCNC(=O)Cn1cc(C(=O)C2CC2)c2ccccc21`, the inhibition is 5.8%.
As to `Cc1ccc(S(=O)(=O)N2CC(C)N(S(C)(=O)=O)C2)cc1` (stereo unspecified), the inhibition was -2.13%.
Turning to `O=c1ccn(Cc2ccccc2Cl)cc1`, the inhibition was 17%.
Regarding `COc1ccccc1N1CCN(Cc2ccc(OC)c3ccccc23)CC1`, the inhibition was 10.6%.
For `CCn1cc(C(=O)NCC2COc3ccccc3O2)c2cc(OC)c(OC)cc2c1=O` (stereo unspecified), the inhibition is 10.7%.
With `COc1ccc(C(=O)OCC(=O)c2cc(C)n(CC3CCCO3)c2C)cc1[N+](=O)[O-]` (stereo unspecified) the figure was -7.49%; with `O=C(c1cccs1)N(Cc1cc2ccccc2[nH]c1=O)CC1CCCO1` (stereo unspecified), 20.4%.
The figure for `CC1CC2=C(CC1/C=N/NC(N)=S)C(C)(C)CCC2` (stereo unspecified) is 72.7% (active).
For `COc1ccccc1N(CC(=O)Nc1ccccc1C(=O)N1CCCC1)S(C)(=O)=O`, the inhibition is -5.37%.
`CCc1ccc[n+](-c2nc([O-])sc2C=O)c1`: the inhibition was 6.64%.
With `CCOC(=O)C1CN(S(=O)(=O)c2ccc(OC)cc2)c2cc(Cl)ccc2O1` (stereo unspecified), the inhibition is 21.4%.
`COc1cc(C(=O)OC(C)C(=O)NCC2CCCCC2)cc(NC(=O)c2ccco2)c1OC` (stereo unspecified): the inhibition is 61.1% (active).
For the compound `COc1ccc(CCC(=O)c2ccc(OC)cc2)cc1`, the inhibition was 1.15%.
Regarding `COc1ccc(OC)c(Cc2nnc(CCC(=O)NC3CCCC3)o2)c1`, the inhibition was -18.7%.
On to `C/C(=N\NC(=O)c1ccccc1F)c1ccccn1`, for which the inhibition was 58.4% (active).
Turning to `CCCCn1nc(C(=O)OCC(=O)Nc2sccc2C(N)=O)c2ccccc2c1=O`, the inhibition was -33%.
In the case of `COc1ccc2nc(SCC(=O)Nc3c(C)cc(C)cc3C)[nH]c2c1`, the inhibition was 82.7% (active).
For `O=C(N/N=C/c1ccccn1)C12CC3CC(CC(C3)C1)C2`, the inhibition is -2.98%.
In the case of `CCOc1ccc(/C=N/NC(=O)CSc2ccccn2)cc1O`, the inhibition was 4.66%.
With `O=C(CCNC(=O)c1ccc(Br)cc1)NCC(c1ccco1)N1CCCCC1` (stereo unspecified) the figure was 2.12%; with `CC(C)(C)c1cc(C(=O)NN)n(Cc2ccc(Cl)cc2Cl)n1`, -3.86%; with `COCCn1c(CN2CCC(Cc3ccccc3)CC2)nc2c1c(=O)n(C)c(=O)n2C`, 66.7% (active).
Consider `COc1ccc(S(=O)(=O)N2CCCC(C(=O)NCCCn3ccnc3)C2)cc1OC` (stereo unspecified), for which the inhibition is 15.1%.
With `OCC1(Cc2ccccc2)CCN(Cc2cc3ccccc3o2)CC1`, the inhibition was 22.4%.
Turning to `O=C(CN1CCN(S(=O)(=O)c2cc(Cl)ccc2Cl)CC1)c1ccc(O)c(O)c1`, the inhibition was 58.2% (active).
`CC(NC(=O)C1CCC(CNc2c(N3CCOCC3)c(=O)c2=O)CC1)c1ccccc1` (stereo unspecified): the inhibition is -5.64%.
In the case of `CC1(C)CC(=O)c2sc(N)nc2C1`, the inhibition is 4.1%.
`Cc1ccc(OCCNC(=O)CN2C(=O)NC3(CCCC3)C2=O)cc1`: the inhibition is -5.27%.
With `S=C(Cc1ccc(Cl)cc1)N1CCOCC1`, the inhibition was 2.66%.
Consider `Cc1ccc(S(=O)(=O)c2nc(-c3cccs3)oc2NCc2cccnc2)cc1`, for which the inhibition was 3.04%.
With `CCCN(C(=O)CSc1nnnn1C)c1c(N)n(Cc2ccccc2)c(=O)[nH]c1=O`, the inhibition was -4.32%.
With `O=C(Cn1nnc(-c2ccccc2)n1)NC(=O)NC1CCCC1`, the inhibition was 0.46%.
As for `COc1ccc(NC(=O)CNC(=O)Cn2ccc3ccccc3c2=O)c(OC)c1`, the inhibition is -0.61%.
With `C=CCOC(=O)C1=C[C@@H](c2ccc3c(c2)OCO3)C[C@@H](OCCCCO)O1` the figure was 98.8% (active); with `COc1ccc(F)cc1C(=O)C1CCCN(C(=O)CCc2ccccn2)C1` (stereo unspecified), 12.7%.
In the case of `Cc1ccccc1NC(=O)NC1(C(=O)N2CCCC2)CCCCC1`, the inhibition was 44.2%.
Turning to `COC(=O)C1CC2=C(CC(C)(C)CC2=O)N(c2ccccc2)C1=O` (stereo unspecified), the inhibition is 4.81%.
For `CCOC(=O)c1cnc(Nc2nc3ccccc3o2)nc1CSC(=S)N1CCCCC1`, the inhibition is 57.2% (active).
Regarding `CCOC(=O)C1(CCOC)CCN(Cc2cc3ccccc3s2)CC1`, the inhibition is -4.84%.
Consider `CCc1ccc(C2C(C#N)=C(N)N(N(C)C)C3=C2C(=O)CCC3)s1` (stereo unspecified), for which the inhibition is -0.42%.
Take `CCCCCCCCCCOC(=O)Cn1c(COc2cccc(OC)c2)[n+](C)c2ccccc21`: the inhibition was 79.7% (active).
For the compound `CNC(=S)N1CCN(c2ccccn2)CC1`, the inhibition was 2.59%.
For `COc1ccc(S(=O)(=O)NC(C)c2ccccc2)cc1C(=O)N1CCCCC1` (stereo unspecified), the inhibition is 12.8%.

Broadly, the inhibition is the change of the read-out against control, counted positive when it falls.
